Inconclusive results are not listed. Entries that show only a call come without a potency. More than one record can exist for a structure, and the calls need not agree. A number with no mark means an inactive call. Active and inactive are the calls of the source. Calls come from the whole dose curve; as a rule, active = well fitted inhibition curve with a large enough effect; inconclusive = small, poorly fitted or top-dose-only effect; inactive = flat fitted curve, though single readings scatter.
System: not listed separately
Test: Drug repurposing screens with cells derived from glioblastoma tumor samples (AID 1345199); note: nearly all actives have a fitted effect of over 40% in size
Details: GBM patient neurospheres viability, ATP luminescence, 48 h; at 46.1 µM (top of the series); tumour line C
How it was run: (§1)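 Primary testing used CD133+ neurospheres from four GBM patients, seven concentrations, 48 h exposure and ATP-based viability; confirmation added three slower-growing patient lines.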
Potency is the fitted concentration of half-maximal effect.

| SMILES | activity, negative = cell killing [%] |
| --- | --- |
| Cc1ccc(S(=O)(=O)NC(=O)NC2CCCC2)cc1 | -7.67 |
| O=C(Oc1cccc2cccnc12)c1ccccc1 | -9.14 |
| CC(=O)NCCCCCC(=O)O | -20.2 |

Same assay, conditions: GBM patient neurospheres viability, ATP luminescence, 48 h; tumour line A

| SMILES | Potency |
| --- | --- |
| CC[C@]12CCCN3CCc4c(n(c5ccccc45)C(=O)C1)[C@@H]32 | 6.31 µM (active) |
| COc1ccc(C(Cl)=C(c2ccc(OC)cc2)c2ccc(OC)cc2)cc1 | 11.2 µM (active) |
| CCN(CC)CCOC(=O)C(Cc1cccc2ccccc12)CC1CCCO1 (stereo not given) | 11.2 µM (active) |
| NC(N)=NCc1cccc(I)c1 | 12.6 µM (active) |
| CN(C)CCOC(c1ccc(Cl)cc1)c1ccccn1 (stereo not given) | 15.8 µM (active) |
| O=C(Nc1ccccc1)OCC(CN1CCCCC1)OC(=O)Nc1ccccc1 (stereo not given) | 11.2 µM (active) |

System: astro (control astrocytes)
Test: as above
Details: viability, ATP luminescence, 48 h; series mostly up to 45.9 µM
How it was run: as §1

| SMILES | Potency |
| --- | --- |
| C[C@H]1[C@H]2CC[C@H]3[C@@H]4CC=C5C[C@@H](N(C)C)CC[C@]5(C)[C@H]4CC[C@]23CN1C | inactive |
| CC(=O)O[C@]1(C(C)=O)CC[C@H]2[C@@H]3C=C(C)C4=CC(=O)CC[C@]4(C)[C@H]3CC[C@@]21C | inactive |
| NC(N)=NN=C(/C=C/c1ccc([N+](=O)[O-])o1)/C=C/c1ccc([N+](=O)[O-])o1 | 22.4 µM (active) |
| CCOC(=O)[C@H](CCc1ccccc1)N[C@@H](C)C(=O)N1[C@H](C(=O)O)C[C@H]2CCCC[C@@H]21 | inactive |
| CNCCc1ccccn1 | inactive |
| O=C(Nc1cccc(C2=NCCN2)c1)Nc1cccc(C2=NCCN2)c1 | inactive |
| COc1cc(NS(=O)(=O)c2ccc(N)cc2)ncn1 | inactive |
| CC(C)NCC(O)c1ccc2ccccc2c1 (stereo not given) | inactive |
| COc1ccc(C(Cl)=C(c2ccc(OC)cc2)c2ccc(OC)cc2)cc1 | inactive |
| CCN(CC)CCOC(=O)C(Cc1cccc2ccccc12)CC1CCCO1 (stereo not given) | inactive |
| Nc1ccc(C(=O)NCC(=O)O)cc1 | inactive |
| CCc1oc2ccccc2c1C(=O)c1cc(Br)c(O)c(Br)c1 | 28.2 µM (active) |
| CCN(CC)CCOc1ccc2c(c1)C(=O)c1cc(OCCN(CC)CC)ccc1-2 | inactive |
| CN1CCN(CCC(=O)N2c3ccccc3Sc3ccc(C(F)(F)F)cc32)CC1 | inactive |
| NC(N)=NCc1cccc(I)c1 | inactive |
| CCCCN=C(N)N=C(N)N | inactive |
| Nc1ccc(S(=O)(=O)NCc2ccccc2)cc1 | inactive |
| CC[N+](C)(CC)CCOC(=O)C(O)(c1ccccc1)C1CCCCC1 (stereo not given) | inactive |

| SMILES | Potency |
| --- | --- |
| CC(C)(C)NC[C@H](O)COc1nsnc1N1CCOCC1 | inactive |
| CC(=O)NC(=O)c1ccccc1O | inactive |
| O=[N+]([O-])c1cccc(S(=O)(=O)NCCNS(=O)(=O)c2cccc([N+](=O)[O-])c2)c1 | inactive |
| CN(C)CCOC(c1ccc(Cl)cc1)c1ccccn1 (stereo not given) | inactive |
| CCCCc1cc2ccccc2c(OCCN(C)C)n1 | inactive |
| CCCCCN=C(N)N/N=C/c1c[nH]c2ccc(OC)cc12 | inactive |
| CN=C(N)NCCC[C@H](N)C(=O)O | inactive |
| O=C(Nc1ccccc1)OCC(CN1CCCCC1)OC(=O)Nc1ccccc1 (stereo not given) | inactive |
| CCCN(CCc1cccs1)[C@H]1CCc2c(O)cccc2C1 | inactive |
| Nc1nc(Cl)nc2c1ncn2[C@@H]1O[C@H](CO)[C@@H](O)[C@@H]1F | 10 µM (active) |
| Cc1ccc(S(=O)(=O)NC(=O)NC2CCCC2)cc1 | inactive |
| CCCCCCCCNC(C)C(O)c1ccc(SC(C)C)cc1 (stereo not given) | 22.4 µM (active) |
| CCCCCCCCCCCCOCCOCCOCCOCCOCCOCCOCCOCCOCCO | 3.16 µM (active) |
| O=C1C(CCS(=O)c2ccccc2)C(=O)N(c2ccccc2)N1c1ccccc1 (stereo not given) | inactive |
| O=C(Oc1cccc2cccnc12)c1ccccc1 | inactive |
| CC(=O)NCCCCCC(=O)O | inactive |
| Oc1ccc(Cl)cc1Cc1cc(Cl)ccc1O | 11.2 µM (active) |
| Oc1c(Cl)cc(Cl)c(Cl)c1Cc1c(O)c(Cl)cc(Cl)c1Cl | 4.47 µM (active) |
